Drawing on PubChem BioAssay (NCATS), this text covers Potency and outcome for 16 compounds.

Common to all, as to test: qHTS profiling for inhibitors of Plasmodium falciparum proliferation (AID 504749); further: nearly all actives have a fitted effect of over 60% in size
Holding throughout (details): P. falciparum in erythrocytes, SYBR Green DNA, 72 h; series mostly up to 28.7 µM
(In general: Quantitative high-throughput screening tests each substance at several concentrations.)

The subject of experiment [1] is CP192. The method in brief:
(§1)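 P. falciparum-infected erythrocytes (0.3% parasitemia, 2.5% hematocrit final) were exposed to compounds for 72 h at 37 C in 5% CO2, then lysed with SYBR Green buffer overnight at room temperature; parasite DNA fluorescence was normalized to artemisinin and DMSO controls.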

In experiment [2] the test system is CP194. In a few lines: as §1
In experiment [3] the test system is CP201. In a few lines: as §1
In experiment [4] the test system is CP203. The method in brief: as §1
Experiment [5] deals with CP211. In a few lines:
as §1

The test system of experiment [6] is CP215. In a few lines: as §1
Experiment [7] relates to CP217. The method in brief: as §1
Experiment [8] has as its system CP237. In a few lines: as §1
Experiment [9] concerns CP238. In a few lines:
as §1

Experiment [10] relates to CP250. In a few lines: as §1
Experiment [11] relates to CP252. In a few lines:
as §1

The test system of experiment [12] is CP256. The method in brief: as §1
Experiment [13] has as its system CP260. In a few lines:
as §1

Experiment [14] relates to CP262. The method in brief:
as §1

Experiment [15] has as its system CP265. In a few lines:
as §1

Experiment [16] concerns CP266. The method in brief:
as §1

Experiment [17] has as its system CP268. In a few lines:
as §1

Experiment [18] deals with CP269. The method in brief:
as §1

Experiment [19] has as its system CP191. In a few lines: as §1
The subject of experiment [20] is CP247. In a few lines: as §1

Results filed as inconclusive are left out. The source made the active and inactive calls. The call rests on the fitted dose curve; in most records, active means well fitted inhibition curve with a large enough effect; inconclusive means small, poorly fitted or top-dose-only effect; inactive means flat fitted curve, though single readings scatter.
Potency means the concentration at half of the fitted maximal effect.

As to `Cc1cc2nc3c(=O)[nH]c(=O)nc-3n(CC(O)C(O)C(O)CO)c2cc1C` (centres undefined), the Potency result in [1], in [2], in experiment [3], in experiment [4], in experiment [5] and in experiment [6] was “inactive” throughout. The Potency result in experiment [7], in experiment [8], in experiment [9], in [10], in [11] and in experiment [13] was “inactive” in each case. In addition, the Potency result in experiment [15], in [16], in experiment [17] and in [18] was “inactive” in each case. In addition, the outcome in [12] and in experiment [14] was inactive.
Consider `CS(=O)(=O)c1ccc(C2=C(c3ccccc3)C(=O)OC2)cc1`, for which the compound was called inactive in [19], in experiment [20], in experiment [12] and in experiment [14]. Moreover, the Potency entry in experiment [2], in experiment [3], in [4], in experiment [5], in [7] and in experiment [8] was “inactive” each time. The Potency result in [9], in experiment [10], in experiment [11], in experiment [13], in [15] and in [16] was “inactive” throughout. In addition, the Potency result in experiment [17] and in [18] was “inactive” in each case.
As to `COc1cc2c(cc1OC)CC(=O)N(CCCN(C)C[C@H]1Cc3cc(OC)c(OC)cc31)CC2`, the call in experiment [19], in [20], in experiment [12] and in [14] was inactive. In addition, the Potency entry in experiment [1], in experiment [2], in experiment [3], in [4], in [5] and in experiment [6] was “inactive” each time. In addition, the Potency entry in experiment [7], in experiment [9], in experiment [10], in [11], in experiment [13] and in [15] was “inactive” in each case. The Potency entry in experiment [16], in [17] and in [18] was “inactive” throughout.
Turning to `CC(C)CN(C[C@@H](O)[C@H](Cc1ccccc1)NC(=O)O[C@H]1CO[C@H]2OCC[C@H]21)S(=O)(=O)c1ccc(N)cc1`, the outcome in [19], in experiment [20], in experiment [12] and in experiment [14] was inactive. Besides, the Potency entry in experiment [1], in [2], in [3], in [4], in [5] and in experiment [6] was “inactive” throughout. For the same compound, the Potency entry in experiment [7], in experiment [8], in [9], in experiment [10], in experiment [11] and in experiment [13] was “inactive” each time. Further, the Potency result in experiment [15], in experiment [16], in [17] and in experiment [18] was “inactive” each time.
On to `Fc1ccc(C(c2ccc(F)cc2)N2CCN(CC=Cc3ccccc3)CC2)cc1`, for which the Potency result in experiment [1] is “inactive”. In addition, the outcome in experiment [14] was inactive.
Consider `O=C1C(CCC(O)c2ccc(F)cc2)C(c2ccc(O)cc2)N1c1ccc(F)cc1` (centres undefined), for which the outcome in experiment [19], in [20], in experiment [12] and in experiment [14] was inactive. The Potency entry in experiment [1], in experiment [2], in experiment [3], in experiment [4], in experiment [5] and in experiment [6] was “inactive” in each case. Also, the Potency result in experiment [7], in experiment [8], in [9], in experiment [10], in experiment [11] and in [13] was “inactive” throughout. Besides, the Potency result in experiment [15], in experiment [16], in experiment [17] and in [18] was “inactive” each time.
As to `O=C(O)c1nc(=O)[nH]c(=O)[nH]1`, the compound was called inactive in [19], in experiment [20], in experiment [12] and in [14]. Moreover, the Potency entry in [1], in experiment [2], in experiment [3], in experiment [4], in experiment [5] and in experiment [7] was “inactive” in each case. Moreover, the Potency entry in experiment [8], in experiment [9], in experiment [10], in [11], in experiment [13] and in [15] was “inactive” each time. Also, the Potency result in experiment [16], in experiment [17] and in experiment [18] was “inactive” in each case.
With `COc1c(C)c2c(c(O)c1CC=C(C)CCC(=O)OCCN1CCOCC1)C(=O)OC2`, the Potency in [1] was 8.49 µM (active); in experiment [2], 6.75 µM (active); in [3], 13.5 µM (active); in experiment [4], 6.01 µM (active); in [5] it was 6.01 µM (active); in [6], 6.01 µM (active). Moreover, the Potency was 7.94 µM (active) in [7]; 8.91 µM (active) in [8]; 7.94 µM (active) in experiment [9]; 7.94 µM (active) in experiment [10]; 8.91 µM (active) in experiment [11]; 11.2 µM (active) in experiment [13]. Besides, the Potency in [15] was 7.94 µM (active); in experiment [16], 12 µM (active); in experiment [17], 12 µM (active); in experiment [18], 8.49 µM (active).
In the case of `N#CC(c1ccc(Cl)cc1)c1c(Cl)cc(-n2ncc(=O)[nH]c2=O)cc1Cl` (centres undefined), the call in experiment [19], in [20], in experiment [12] and in experiment [14] was inactive. The Potency entry in experiment [1], in experiment [2], in experiment [3], in [4], in [5] and in [6] was “inactive” throughout. Besides, the Potency result in experiment [7], in [8], in experiment [9], in experiment [10], in [11] and in experiment [13] was “inactive” each time. Besides, the Potency result in experiment [15], in experiment [16], in experiment [17] and in experiment [18] was “inactive” throughout.
As for `N#Cc1c(N(CC(=O)O)CC(=O)O)sc(C(=O)O)c1CC(=O)O`, the compound was classed as inactive in experiment [19], in experiment [20], in experiment [12] and in [14]. Besides, the Potency entry in experiment [1], in experiment [2], in experiment [3], in experiment [4], in [5] and in experiment [6] was “inactive” throughout. In addition, the Potency result in experiment [7], in [8], in [9], in experiment [10], in experiment [11] and in [13] was “inactive” in each case. Moreover, the Potency result in experiment [15], in experiment [16], in experiment [17] and in experiment [18] was “inactive” in each case.
For `COc1ccnc(CS(=O)c2nc3ccc(OC(F)F)cc3[nH]2)c1OC` (centres undefined), the compound was classed as inactive in experiment [19], in [20], in [12] and in experiment [14]. Further, the Potency result in experiment [1], in [2], in [3], in experiment [4], in experiment [5] and in experiment [6] was “inactive” each time. For the same compound, the Potency result in [7], in [8], in experiment [9], in experiment [10], in [11] and in experiment [13] was “inactive” in each case. Further, the Potency result in experiment [15], in experiment [16], in experiment [17] and in [18] was “inactive” throughout.
Regarding `CN1CC(=O)N2C(Cc3c([nH]c4ccccc34)[C@H]2c2ccc3c(c2)OCO3)C1=O` (some centres undefined), the result in experiment [19], in experiment [20], in [12] and in [14] was inactive. Further, the Potency entry in experiment [1], in [2], in [3], in [4], in experiment [5] and in experiment [6] was “inactive” each time. Also, the Potency result in experiment [7], in experiment [8], in [9], in [10], in experiment [11] and in [15] was “inactive” in each case. Moreover, the Potency result in experiment [16], in experiment [17] and in experiment [18] was “inactive” in each case.
As for `CN1CCN2c3ncccc3Cc3ccccc3C2C1` (centres undefined), the compound was classed as inactive in experiment [19], in experiment [20], in [12] and in [14]. Besides, the Potency result in [3], in experiment [6], in experiment [7], in [8], in [9] and in [10] was “inactive” each time. The Potency entry in experiment [11], in experiment [13], in experiment [15], in [16], in experiment [17] and in experiment [18] was “inactive” in each case.
For `C=C1c2cccc(O)c2C(O)=C2C(=O)[C@@]3(O)C(O)=C(C(N)=O)C(=O)[C@@H](N(C)C)[C@@H]3[C@@H](O)[C@H]12`, the compound was classed as inactive in experiment [19], in experiment [20], in experiment [12] and in experiment [14]. Also, the Potency entry in experiment [1], in experiment [2], in experiment [3], in experiment [4], in experiment [5] and in [6] was “inactive” throughout. Besides, the Potency result in [7], in [9], in [10], in experiment [11], in experiment [15] and in experiment [16] was “inactive” in each case. Moreover, the Potency entry in [17] and in experiment [18] was “inactive” throughout.
Take `Clc1ccc(COC(Cn2ccnc2)c2ccc(Cl)cc2Cl)c(Cl)c1` (centres undefined): the Potency in experiment [4] was 5.1 µM (active); in experiment [6] it was 5.73 µM (active); in [7], 3.16 µM (active); in experiment [8] it was 3.55 µM (active).
Regarding `NS(=O)(=O)c1cc(Cl)c(Cl)c(S(N)(=O)=O)c1`, the call in [19], in experiment [20], in experiment [12] and in experiment [14] was inactive. For the same compound, the Potency result in experiment [1], in [2], in [3], in [4], in experiment [5] and in experiment [6] was “inactive” in each case. Besides, the Potency result in [7], in experiment [8], in experiment [9], in experiment [10], in [11] and in experiment [13] was “inactive” each time. In addition, the Potency entry in experiment [15], in experiment [16], in experiment [17] and in experiment [18] was “inactive” in each case.
